Results filed as inconclusive are left out. The source made the active and inactive calls. The calls were made as follows: active = hit-call score of the fitted dose curve at least 0.9, where 1 is the maximum; inconclusive = response in the unintended direction; inactive = score below 0.9.
These compounds were tested against Retinoic acid receptor alpha (Homo sapiens) (UniProt P10276) (assay: ATG_RARa_TRANS: Attagene TRANS-FACTORIAL HepG2 Assay for human Retinoic Acid Receptor alpha (RARa) (AID 2283005)).
Retinoic acid receptor alpha (Homo sapiens), sequence (P10276 whole entry, looked up): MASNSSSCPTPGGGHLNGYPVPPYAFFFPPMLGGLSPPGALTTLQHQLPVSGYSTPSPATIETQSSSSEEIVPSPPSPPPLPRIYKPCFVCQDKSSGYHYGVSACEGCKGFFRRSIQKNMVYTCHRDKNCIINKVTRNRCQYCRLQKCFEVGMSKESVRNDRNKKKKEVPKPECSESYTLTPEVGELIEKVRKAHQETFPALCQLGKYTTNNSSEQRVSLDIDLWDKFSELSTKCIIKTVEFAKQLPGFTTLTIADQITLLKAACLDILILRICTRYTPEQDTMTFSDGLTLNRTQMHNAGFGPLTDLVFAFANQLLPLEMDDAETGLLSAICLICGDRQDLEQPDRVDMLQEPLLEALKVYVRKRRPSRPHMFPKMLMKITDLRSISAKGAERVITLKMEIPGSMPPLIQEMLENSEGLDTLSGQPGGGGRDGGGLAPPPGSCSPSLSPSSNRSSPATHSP
Protocol: ATG_TRANS is a cell-based, multiplexed-readout assay that uses HepG2, a human liver cell line, with measurements taken at 24 hours after chemical dosing in a 24-well plate.ATG_RARa_TRANS is one of 30 assay component(s) measured or calculated from the ATG_TRANS assay. It is designed to make measurements of mRNA induction, a form of inducible reporter, as detected with fluorescence intensity signals by Reverse transcription polymerase chain reaction (RT-PCR) and Capillary electrophoresis technology.Data from the assay component ATG_RARa_TRANS was analyzed into 1 assay endpoint. This assay endpoint, ATG_RARa_TRANS, was analyzed in the positive analysis fitting direction relative to DMSO as the negative control and baseline of activity. Using a type of inducible reporter, measures of mRNA for gain-of-signal activity can be used to understand the reporter gene at the transcription factor-level as they relate to the gene RARA. Furthermore, this assay endpoint can be referred to as a primary readout, because this assay has produced multiple assay endpoints where this one serves a reporter gene function. To generalize the intended target to other relatable targets, this assay endpoint is annotated to the nuclear receptor intended target family, where the subfamily is non-steroidal.
Human liver HepG2 cells are transiently transfected with multiple reporter transcription units (MRTUs) in 6-well plates using FuGene 6 reagent (Roche; 3 ml FuGene/1 mg DNA). The MRTU constructs are regulated by a cis-regulating element (promoter). […] A major difference between the CIS and TRANS system is that in CIS activities of endogenous TFs are measured, whereas the TRANS assay evaluates changes in activities of exogenous, chimeric NR-Gal4 proteins. […] At the end of 24 hour incubation, total RNA was isolated using TriZol reagent (Invitrogen). The isolated RNA is then reverse-transcribed using oligo(dT) primer and Mo-MLV reverse transcriptase (Invitrogen) with DNAse I (Ambion) treatment for 30 min. The one-tenth of the produced cDNA was amplified by PCR using Taq DNA polymerase (Invitrogen) and two reporter sequence-specific primers. The PCR products were fluorescently labeled by primer extension with 6-arboxyfluorescein (6-FAM) 5'-labeled reporter sequence-specific primer (2 min at 95 C, 20 s at 68 C and 10 min at 72 C) and these products were digested with 5U of HpaI (New England Biolabs) for 2h at 37 C. The fragments were purified using Qiaquick PCR columns (Qiagen), analyzed on an ABI 3130xL genetic analyzer (Applied Biosystems) with peak positions identified by using a set of X-rhodamine (ROX)-labeled MapMarker1000 molecular weight standards (BioVentures). The raw capillary electrophoresis data was processed using Attagraph software (Attagene).
For `c1ccc2[nH]c(-c3cscn3)nc2c1`, the outcome was “inactive”.
In the case of `CC(C)(C)[C@@H](O)[C@@H](Cc1ccc(Cl)cc1)n1cncn1`, the outcome is reported as “inactive”.
With `CCCCOCCOCCOCc1cc2c(cc1CCC)OCO2` the outcome was “inactive”.
In the case of `CCCOC(=O)c1ccc(C(=O)OCCC)nc1`, the outcome is reported as “inactive”.
For `CN(C)C(=O)Nc1ccc(Cl)c(Cl)c1`, the outcome was “inactive”.
`CCNc1nc(N)nc(Cl)n1` was tested, and the outcome was “inactive”.
In the case of `c1ccc(Nc2ccccc2)cc1`, the outcome is reported as “inactive”.
`CCOC(=O)c1ccc(O)cc1` was tested, and the outcome was “inactive”.
In the case of `CCCCOC(=O)[C@@H](C)Oc1ccc(Oc2ccc(C(F)(F)F)cn2)cc1`, the outcome is reported as “inactive”.
For `CCC(O)=C1C(=O)CC(C(=O)O)CC1=O` (stereo unspecified), the outcome was “inactive”.
`CCN(CC)C(=O)c1cccc(C)c1` was tested, and the outcome was “inactive”.
In the case of `COC(=O)c1cccc(C)c1S(=O)(=O)NC(=O)Nc1nc(OCC(F)(F)F)nc(N(C)C)n1`, the outcome is reported as “inactive”.
With `CCOC(=O)COc1cc(-n2ncc(C(F)(F)F)c(C)c2=O)c(F)cc1Cl` the outcome was “inactive”.
`COCCO` was tested, and the outcome was “inactive”.
`CCCN(CCC)c1c([N+](=O)[O-])cc(C(F)(F)F)c(N)c1[N+](=O)[O-]` was tested, and the outcome was “inactive”.
For `CCN(Cc1c(F)cccc1Cl)c1c([N+](=O)[O-])cc(C(F)(F)F)cc1[N+](=O)[O-]`, the outcome was “inactive”.
With `Cc1nn(C)c(Oc2ccccc2)c1C=NOCc1ccc(C(=O)OC(C)(C)C)cc1` the outcome was “inactive”.
In the case of `CC(C)(c1ccc(O)cc1)c1ccc(O)cc1`, the outcome is reported as “inactive”.
For `CC(C)CCCCCCc1ccc(O)cc1`, the outcome was “inactive”.
`OB(O)O` was tested, and the outcome was “inactive”.
For `CCCCCOC(=O)COc1cc(N2C(=O)C3=C(CCCC3)C2=O)c(F)cc1Cl`, the outcome was “inactive”.
With `CCOC(=O)[C@H](C)Oc1ccc(Oc2nc3ccc(Cl)cc3o2)cc1` the outcome was “inactive”.
In the case of `CCOC(=O)NCCOc1ccc(Oc2ccccc2)cc1`, the outcome is reported as “inactive”.
In the case of `COc1c(Cl)ccc(Cl)c1C(=O)O`, the outcome is reported as “inactive”.
For `CCCOC(=O)NCCCN(C)C`, the outcome was “inactive”.
For `O=C(Nc1ccc([N+](=O)[O-])cc1Cl)c1cc(Cl)ccc1O`, the outcome was “inactive”.
